Values joined by “and” are separate entries in the source; they are usually repeats but may differ in a detail not shown here. Equal entries are not always repeated. Results filed as inconclusive are left out. Some structures have more than one record in an assay (separate samples or runs), and their calls can disagree. Active and inactive are the calls of the source. The call rests on the fitted dose curve; in most records, active means well fitted curve in the direction sought with a large enough effect in the repeat runs; inconclusive means weak or mixed curves; inactive means no such curve, though single readings can be large; an effect the other way counts as inactive or inconclusive.

In assay [1] the target is Cytochrome P450 2C9 (Homo sapiens) (UniProt P11712). The experiment in a line: Cytochrome P450 Family 2 Subfamily C Member 9 (CYP2C9) small molecule antagonists: luciferase reporter qHTS assay (AID 1671198). In short, it runs like this: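 CYP2C9 activity was measured with a P450-Glo proluciferin substrate. Enzyme–substrate mix was held with compound for 10 min at room temperature, then NADPH regeneration solution was added for 1 h at 37C. Luciferin product was read as luminescence.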

The target in assay [2] is Cytochrome P450 1A2 (Homo sapiens) (UniProt P05177). The experiment in a line: Cytochrome P450 Family 1 Subfamily A Member 2 (CYP1A2) small molecule antagonists: luciferase reporter qHTS assay (AID 1671199). In outline:
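Read-out is luminescence from luciferin detection reagent (20 min) proportional to CYP1A2 activity; compounds in DMSO preincubated 10 min with enzyme and proluciferin substrate, then NADPH regeneration solution, 1 h, room temperature.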

Assay [3] has as its target Voltage-gated inwardly rectifying potassium channel KCNH2 (Homo sapiens) (UniProt Q12809). The experiment in a line: Human Ether-a-go-go-Related Gene (hERG) channel small molecule antagonists: fluorescence cell-based qHTS assay (AID 1671200). In outline:
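Thallium flux as potassium surrogate: FluxOR II dye loaded 1 h at room temperature into hERG-expressing U2OS cells, then stimulus buffer added after 10 min. Kinetic 480 nm excitation/540 nm emission read, 2 min.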

The target of assay [4] is Cytochrome P450 3A4 (Homo sapiens) (UniProt P08684). The experiment in a line: Cytochrome P450 Family 3 Subfamily A Member 4 (CYP3A4) small molecule antagonists: luciferase reporter qHTS assay (AID 1671201). In outline:
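Recombinant human CYP3A4 converts a proluciferin substrate to luciferin over 1 h at room temperature after NADPH regeneration solution is added (compound preincubated 10 min); detection reagent stops reaction, luminescence read 20 min later as relative units.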
Further: nearly all actives have a fitted effect of over 50% in size.
Potency means the concentration at half of the fitted maximal effect.

Voltage-gated inwardly rectifying potassium channel KCNH2 (Homo sapiens), sequence (Q12809 whole entry, looked up): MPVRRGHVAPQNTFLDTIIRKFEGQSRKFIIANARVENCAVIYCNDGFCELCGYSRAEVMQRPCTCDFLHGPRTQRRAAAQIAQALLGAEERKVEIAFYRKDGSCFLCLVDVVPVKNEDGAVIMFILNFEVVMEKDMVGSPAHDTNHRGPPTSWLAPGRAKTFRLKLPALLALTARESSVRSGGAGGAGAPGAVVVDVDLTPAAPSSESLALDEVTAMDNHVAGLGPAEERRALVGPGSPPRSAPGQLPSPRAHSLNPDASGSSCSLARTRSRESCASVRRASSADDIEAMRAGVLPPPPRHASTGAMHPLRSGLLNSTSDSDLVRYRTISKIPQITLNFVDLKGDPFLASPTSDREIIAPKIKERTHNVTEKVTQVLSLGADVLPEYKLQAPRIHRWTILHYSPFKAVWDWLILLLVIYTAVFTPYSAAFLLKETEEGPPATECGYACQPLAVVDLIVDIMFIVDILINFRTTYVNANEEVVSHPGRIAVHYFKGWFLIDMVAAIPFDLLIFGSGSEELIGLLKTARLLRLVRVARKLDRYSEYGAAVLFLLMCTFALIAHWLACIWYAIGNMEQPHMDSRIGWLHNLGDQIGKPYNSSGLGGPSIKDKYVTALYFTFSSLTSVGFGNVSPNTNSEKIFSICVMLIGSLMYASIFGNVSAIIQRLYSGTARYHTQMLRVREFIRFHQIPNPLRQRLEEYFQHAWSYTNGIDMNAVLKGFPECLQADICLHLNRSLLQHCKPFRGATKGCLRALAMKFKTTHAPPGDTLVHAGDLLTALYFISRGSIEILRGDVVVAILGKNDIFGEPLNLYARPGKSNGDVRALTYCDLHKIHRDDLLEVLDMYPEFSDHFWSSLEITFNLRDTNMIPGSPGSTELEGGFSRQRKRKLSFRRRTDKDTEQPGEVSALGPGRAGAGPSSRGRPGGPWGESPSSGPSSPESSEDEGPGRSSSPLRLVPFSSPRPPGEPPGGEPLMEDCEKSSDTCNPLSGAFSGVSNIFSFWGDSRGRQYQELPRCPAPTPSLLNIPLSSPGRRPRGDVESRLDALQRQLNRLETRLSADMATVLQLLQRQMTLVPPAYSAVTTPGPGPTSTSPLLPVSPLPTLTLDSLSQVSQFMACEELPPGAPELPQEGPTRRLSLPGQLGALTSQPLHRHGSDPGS
Cytochrome P450 2C9 (Homo sapiens), sequence (P11712 whole entry, looked up): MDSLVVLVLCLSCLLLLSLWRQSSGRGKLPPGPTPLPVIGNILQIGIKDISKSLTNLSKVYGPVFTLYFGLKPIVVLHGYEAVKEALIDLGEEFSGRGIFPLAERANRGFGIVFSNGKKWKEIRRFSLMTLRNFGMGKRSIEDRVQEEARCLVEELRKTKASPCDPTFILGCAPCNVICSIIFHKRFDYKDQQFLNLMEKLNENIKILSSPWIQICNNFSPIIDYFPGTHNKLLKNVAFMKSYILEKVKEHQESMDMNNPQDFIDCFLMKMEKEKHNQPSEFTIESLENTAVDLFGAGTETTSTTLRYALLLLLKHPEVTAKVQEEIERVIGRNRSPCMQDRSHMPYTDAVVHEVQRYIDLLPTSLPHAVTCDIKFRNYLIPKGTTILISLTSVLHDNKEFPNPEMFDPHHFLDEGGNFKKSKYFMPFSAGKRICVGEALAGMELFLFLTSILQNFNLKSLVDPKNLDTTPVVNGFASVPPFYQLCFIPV
Cytochrome P450 1A2 (Homo sapiens), sequence (P05177 whole entry, looked up): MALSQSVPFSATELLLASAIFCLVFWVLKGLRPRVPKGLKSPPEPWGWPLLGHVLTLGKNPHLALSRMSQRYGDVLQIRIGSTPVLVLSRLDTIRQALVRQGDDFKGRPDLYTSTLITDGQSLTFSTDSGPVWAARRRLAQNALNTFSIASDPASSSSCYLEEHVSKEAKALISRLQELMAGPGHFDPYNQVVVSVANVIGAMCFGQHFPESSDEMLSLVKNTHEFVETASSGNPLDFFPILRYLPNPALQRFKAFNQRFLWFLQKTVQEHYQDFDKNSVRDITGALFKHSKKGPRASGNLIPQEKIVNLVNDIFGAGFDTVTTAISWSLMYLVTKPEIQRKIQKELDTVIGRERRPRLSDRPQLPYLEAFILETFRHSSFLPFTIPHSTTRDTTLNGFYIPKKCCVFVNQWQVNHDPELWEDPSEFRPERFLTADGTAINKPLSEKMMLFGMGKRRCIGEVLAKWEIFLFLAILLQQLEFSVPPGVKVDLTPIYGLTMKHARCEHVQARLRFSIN
Cytochrome P450 3A4 (Homo sapiens), sequence (P08684 whole entry, looked up): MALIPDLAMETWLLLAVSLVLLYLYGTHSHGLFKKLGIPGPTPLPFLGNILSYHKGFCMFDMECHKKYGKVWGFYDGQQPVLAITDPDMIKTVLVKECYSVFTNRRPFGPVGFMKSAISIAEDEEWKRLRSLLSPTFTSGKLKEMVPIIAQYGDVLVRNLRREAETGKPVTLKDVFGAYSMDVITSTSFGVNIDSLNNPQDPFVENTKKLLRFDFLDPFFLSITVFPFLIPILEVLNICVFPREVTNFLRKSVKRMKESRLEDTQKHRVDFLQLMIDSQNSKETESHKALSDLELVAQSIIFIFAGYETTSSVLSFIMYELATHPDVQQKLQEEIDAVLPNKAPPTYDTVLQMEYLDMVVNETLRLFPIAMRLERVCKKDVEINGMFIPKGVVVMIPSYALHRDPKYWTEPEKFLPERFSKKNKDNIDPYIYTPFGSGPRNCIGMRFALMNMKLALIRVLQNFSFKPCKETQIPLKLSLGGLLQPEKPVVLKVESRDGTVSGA

As to `CC12CCC(CC1)C(C)(C)O2`, the Potency entry in assay [1], in assay [3] and in assay [4] was “inactive” in each case. Moreover, the Potency in assay [2] was 31.3 µM (active) and inactive.

Turning to `COc1ccc2cc(S(=O)(=O)N[C@H](CC(=O)N[C@H](Cc3ccc(CN4[C@H](C)CCC[C@@H]4C)cc3)C(=O)N(C)C(C)C)c3ccc4c(c3)OCO4)ccc2c1`, the results for the Potency in assay [1], in assay [3] and in assay [4] were 59.9 µM (active), 7.34 µM (active) and 0.0949 µM (active), respectively. Besides, in assay [2], the Potency result is “inactive”.

For `O=C1O[C@H]([C@@H](O)CO)C(O)=C1O`, the Potency result in assay [1], in assay [3] and in assay [4] was “inactive” in each case. Moreover, the Potency result in assay [2] was “inactive and 19.5 µM (active)”.

For `CS(=O)(=O)OCCCCOS(C)(=O)=O`, the Potency entry in assay [1], in assay [2], in assay [3] and in assay [4] was “inactive” each time.

On to `O=C(O)c1ccccc1`, for which the Potency result in assay [1], in assay [3] and in assay [4] was “inactive” in each case. Also, the Potency in assay [2] was 37.4 µM (active) and inactive.

As for `Cc1cccc(C)c1`, the Potency entry in assay [1], in assay [2], in assay [3] and in assay [4] was “inactive” in each case.

Regarding `CCCCC(CC)C(=O)O` (configuration not stated), the Potency entry in assay [1] is “inactive and 71 µM (active)”. Besides, the Potency result in assay [2], in assay [3] and in assay [4] was “inactive” in each case.

Turning to `O=c1[nH]cc(F)c(=O)[nH]1`, the Potency result in assay [1], in assay [3] and in assay [4] was “inactive” in each case. In addition, the Potency in assay [2] is 32.9 µM (active) and inactive.

With `CN(C)CCOC(C)(c1ccccc1)c1ccccn1` (configuration not stated), the Potency entry in assay [1], in assay [2], in assay [3] and in assay [4] was “inactive” throughout.

For the compound `CCCCCCCCCCCC[N+](C)(C)Cc1ccccc1`, the Potency was 77.2 µM (active) in assay [1]; 34.9 µM (active) and 38.7 µM (active) and 36.3 µM (active) in assay [2]; 1.08 µM (active) and 1.5 µM (active) and 1.07 µM (active) in assay [3]. Further, in assay [4], the Potency result was “inactive”.

As for `Cc1cn([C@H]2C=C[C@@H](CO)O2)c(=O)[nH]c1=O`, the Potency result in assay [1], in assay [2], in assay [3] and in assay [4] was “inactive” in each case.

With `COc1ccc(C(Cl)=C(c2ccc(OC)cc2)c2ccc(OC)cc2)cc1`, the Potency in assay [1] is 8.9 µM (active) and 7.96 µM (active) and 7.76 µM (active). The Potency entry in assay [2], in assay [3] and in assay [4] was “inactive” each time.

`O=C(O)CC(O)C(=O)O` (configuration not stated): the Potency result in assay [1], in assay [3] and in assay [4] was “inactive” each time. Moreover, the Potency entry in assay [2] was “inactive and 35.6 µM (active)”.

On to `CCCc1cc(=O)[nH]c(=S)[nH]1`, for which the Potency entry in assay [1], in assay [2], in assay [3] and in assay [4] was “inactive” throughout.

`CC(=O)C(=O)O`: the Potency result in assay [1], in assay [3] and in assay [4] was “inactive” in each case. The Potency result in assay [2] was “inactive and 22.4 µM (active)”.

Regarding `Cc1ncc([N+](=O)[O-])n1CCO`, the Potency entry in assay [1], in assay [2], in assay [3] and in assay [4] was “inactive” throughout.

For `O=S1(=O)OC(c2ccc(O)cc2)(c2ccc(O)cc2)c2ccccc21`, the Potency was 3.17 µM (active) and 3.56 µM (active) and 2.45 µM (active) in assay [1]; 25.2 µM (active) and 39.9 µM (active) in assay [2]. For the same compound, the Potency result in assay [3] and in assay [4] was “inactive” each time.

On to `O=CC(=O)c1ccccc1`, for which the Potency entry in assay [1], in assay [3] and in assay [4] was “inactive” in each case. The Potency in assay [2] was 35.6 µM (active).

Turning to `Cc1c(C(=O)O)c(O)cc2c1C(=O)c1c(O)c([C@@H]3O[C@H](CO)[C@@H](O)[C@H](O)[C@H]3O)c(O)c(O)c1C2=O`, the Potency is 34.7 µM (active) and 39.9 µM (active) in assay [1]; 34.7 µM (active) and 39.9 µM (active) and inactive in assay [2]. In addition, the Potency result in assay [3] and in assay [4] was “inactive” throughout.

As to `NC(CO)(CO)CO`, the Potency result in assay [1], in assay [2], in assay [3] and in assay [4] was “inactive” each time.

On to `CN(C)C(=O)Nc1ccc(Cl)c(Cl)c1`, for which the Potency result in assay [1], in assay [3] and in assay [4] was “inactive” in each case. In assay [2], the Potency is 794 nM (active) and 1.42 µM (active) and 645 nM (active).

`CCN(Cc1c(F)cccc1Cl)c1c([N+](=O)[O-])cc(C(F)(F)F)cc1[N+](=O)[O-]`: the Potency is 7.96 µM (active) in assay [1] and 0.399 µM (active) in assay [4]. The Potency result in assay [2] and in assay [3] was “inactive” throughout.

Turning to `CNNCc1ccc(C(=O)NC(C)C)cc1`, the Potency entry in assay [3] is “inactive”.

Take `CCCCC1(COC(=O)CCC(=O)O)C(=O)N(c2ccccc2)N(c2ccccc2)C1=O`: in assay [3], the Potency entry was “inactive”.

On to `CCCCNC(=O)NS(=O)(=O)c1ccc(C)cc1`, for which the Potency entry in assay [3] is “inactive”.

In the case of `C1=CC2C3C=CC(C3)C2C1` (configuration not stated), the Potency in assay [2] is 57 µM (active). Moreover, the Potency result in assay [3] and in assay [4] was “inactive” in each case.

For `CC(=O)Nc1c(I)c(NC(C)=O)c(I)c(C(=O)O)c1I`, the Potency result in assay [1], in assay [2], in assay [3] and in assay [4] was “inactive” throughout.

On to `O=C1c2c(O)cccc2Cc2cccc(O)c21`, for which the Potency entry in assay [1], in assay [2], in assay [3] and in assay [4] was “inactive” throughout.

Regarding `CCCCOC(=O)c1ccc(O)cc1`, the Potency was 32.1 µM (active) and 28.3 µM (active) and 17.4 µM (active) in assay [1]; 4.54 µM (active) and 6.33 µM (active) and 4.36 µM (active) in assay [2]. Also, the Potency entry in assay [3] and in assay [4] was “inactive” in each case.

With `C=CCc1ccc(O)c(OC)c1`, the Potency in assay [2] was 31.5 µM (active) and 39.9 µM (active). The Potency entry in assay [3] and in assay [4] was “inactive” each time.

For the compound `CC(C)NCC(O)c1ccc(O)c(O)c1` (configuration not stated), the Potency result in assay [3] is “inactive”.

In the case of `Cc1ccc(S(=O)(=O)O)cc1`, the Potency result in assay [3] is “inactive”.

With `Oc1ccccc1`, the Potency result in assay [3] is “inactive”.

For the origin of these results see PubChem BioAssay (Tox21).
